What all share (assay type): functional
The test system of experiment [1] is Plasmodium falciparum. Kind of experiment: GSK_TCMDC: Inhibition of Plasmodium falciparum 3D7 in whole red blood cells, using parasite LDH activity as an index of growth. Test compounds present at 2uM.
Experiment [2] concerns Plasmodium falciparum. Kind of experiment: GSK_TCMDC: Inhibition of Plasmodium falciparum Dd2 in whole red blood cells, using parasite LDH activity as an index of growth. Test compounds present at 2uM.
The test system of another experiment is HepG2. The experiment is described as follows: GSK_TCMDC: Percent inhibition of human HepG2 cell line. Test compounds present at 10uM.

Each structure is given as a SMILES string.

Consider `CC[C@H](NC(=O)c1c(N)c(-c2sccc2Cl)nc2ccccc12)c1ccccc1`, for which the Inhibition (commonly how much of the control response was suppressed) in the experiment with Plasmodium falciparum [1] is listed as 99%; in the experiment with Plasmodium falciparum [2], 92%; in the experiment with HepG2, 0%.
For `COc1cccc2cc(C(=O)N[C@@H](CC(C)C)C(=O)N[C@H](/C=N/NC(=O)Cc3cccnc3)CCc3ccccc3)oc12`, the Inhibition stood at 82% in the experiment on Plasmodium falciparum [1], 54% with Plasmodium falciparum [2] and 6% in the experiment on HepG2.
Consider `CCCNCc1ccc(-c2ccc(CN(Cc3cnc(C)cn3)C(=O)c3nn(-c4ccccc4)nc3C)cc2)nc1.O=C(O)C(F)(F)F`, for which the Inhibition turned out to be 99% in the experiment on Plasmodium falciparum [1], 49% in the experiment with Plasmodium falciparum [2] and 22% in the experiment on HepG2.
Regarding `Cn1cncc1-c1ccc2ncnc(Nc3ccc(OCc4ccccc4)cc3)c2c1`, the values for the Inhibition with Plasmodium falciparum [1], in the experiment on Plasmodium falciparum [2] and in the experiment with HepG2 were 100%, 99% and 4%, respectively.
Turning to `CCN(CC)CCOc1ccc(Nc2ncc3cc(-c4c(Cl)cccc4Cl)c(=O)n(C)c3n2)cc1` [PD-0166285], the Inhibition was found to be 90% in the experiment on Plasmodium falciparum [1], 91% with Plasmodium falciparum [2] and 72% in the experiment with HepG2.
As for `COc1cc2ncnc(NCCc3ccccc3Cl)c2cc1OC`, the Inhibition is 88% in the experiment with Plasmodium falciparum [1], 11% in the experiment with Plasmodium falciparum [2] and 0% with HepG2.
As to `Cc1nc(C(C)Nc2nncc(-c3ccc(Cl)cc3)n2)cs1` (stereo not drawn), the values for the Inhibition with Plasmodium falciparum [1], in the experiment with Plasmodium falciparum [2] and in the experiment on HepG2 were 91%, 55% and 0%, respectively.
For `CC(=O)N1N=C(c2ccc(Cl)cc2)Sc2c1nc(-c1ccccc1)n2C(C)=O`, in that order: 100%, 81% and 0%.
`Cl.Fc1cc(Cl)ccc1Nc1ccnc(Nc2ccc3cn[nH]c3c2)n1`: the Inhibition in the experiment on Plasmodium falciparum [1] is on record as 97%; in the experiment with Plasmodium falciparum [2] it was 56%; with HepG2, 8%.
As for `Oc1ccc2ccccc2c1C=NNc1nc(=Nc2ccccc2)nc(N2CCOCC2)[nH]1`, the Inhibition in the experiment with Plasmodium falciparum [1] is on record as 100%; in the experiment on Plasmodium falciparum [2], 49%; with HepG2, 66%.
Take `Cc1cccc2nc(-c3ccc(-c4ccc(CN5CCCC(N)C5)cc4)s3)[nH]c12.O=C(O)C(F)(F)F` (stereo not drawn): the values for the Inhibition with Plasmodium falciparum [1], with Plasmodium falciparum [2] and in the experiment on HepG2 were 100%, 100% and 29%, respectively.

The record behind these values is ChEMBL document CHEMBL1157539, “Thousands of chemical starting points for antimalarial lead identification” (Nature, 2010).
